Assay results reported in the supplement of paper PMC10849652.
Of roughly 8,800 targets only a part is listed; those with a hit were picked by preference. About 0.5% of all pairs of compound and target were hits.

Experiments:
Test in all cases: log2 fold change, soluble protein after heating vs DMSO (PISA); higher = thermal stabilisation; K562 lysate, 10 uM; active = over 0.2 and 3.5 SD of the protein, either way, in both replicates (recomputed)
[1] = compound: C1=CC=C(C=C1)[C@H](COC2=CC3=C(C=C2)NC(=O)N3)NC(=O)C4=CC=CN(C4=O)CC5=CC(=C(C=C5)F)F
Summary of the method: (§1)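 Pellets of K562 cells were dounce-homogenised in PBS pH 7.4 with 1 mM MgCl2, and the crude extract was held at 1 mg/mL protein for a 30 min treatment with 10 μM compound. Aliquots were heated for 3 min over 48°C-58°C and pooled before NP-40 was added to 0.5% at 4°C. The supernatant from 21,000xg for 90 min was quantified by TMTpro 16plex LC-MS/MS with channel sums equalised. Values are reported from duplicates as log-two fold change in thermal stability relative to solvent controls.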

[2] = compound: CC1=C(SC2=C1C(=N[C@H](C3=NN=C(N32)C)CC(=O)N)C4=CC=C(C=C4)Cl)C
Summary of the method: as §1

[3] = compound: CC1=C2C(=CC=C1)N=C(N(C2=O)C3=CC=CC=C3C)CN4C=NC5=C(N=CN=C54)N
Summary of the method: as §1

[4] = compound: Cc1sc2c(c1C)C(c1ccc(Cl)cc1)=N[C@@H](CC(=O)OC(C)(C)C)c1nnc(C)n1-2
Summary of the method: as §1

[5] = compound: c1ccc([C@@H]2C[C@H]2NC2CCNCC2)cc1
Summary of the method: as §1

Measured: log2 fold change

GMDS (UniProt O60547)
inactive: [1] -0.003 | [2] -0.014 | [3] 0.042 | [4] 0.033 | [5] 0.005

HLCS (UniProt P50747)
inactive: [1] -0.027 | [2] 0.027 | [3] 0.011 | [4] -0.006 | [5] 0.038

HDAC1 (UniProt Q13547)
inactive: [1] -0.04 | [2] 0.02 | [3] 0.001 | [4] -0.025 | [5] -0.015

HNRNPL (UniProt P14866)
inactive: [1] -0.01 | [2] -0.024 | [3] 0.04 | [4] 0.039 | [5] 0.071

KEAP1 (UniProt Q14145)
UniProt Q14145, sequence (Q14145 whole entry, looked up): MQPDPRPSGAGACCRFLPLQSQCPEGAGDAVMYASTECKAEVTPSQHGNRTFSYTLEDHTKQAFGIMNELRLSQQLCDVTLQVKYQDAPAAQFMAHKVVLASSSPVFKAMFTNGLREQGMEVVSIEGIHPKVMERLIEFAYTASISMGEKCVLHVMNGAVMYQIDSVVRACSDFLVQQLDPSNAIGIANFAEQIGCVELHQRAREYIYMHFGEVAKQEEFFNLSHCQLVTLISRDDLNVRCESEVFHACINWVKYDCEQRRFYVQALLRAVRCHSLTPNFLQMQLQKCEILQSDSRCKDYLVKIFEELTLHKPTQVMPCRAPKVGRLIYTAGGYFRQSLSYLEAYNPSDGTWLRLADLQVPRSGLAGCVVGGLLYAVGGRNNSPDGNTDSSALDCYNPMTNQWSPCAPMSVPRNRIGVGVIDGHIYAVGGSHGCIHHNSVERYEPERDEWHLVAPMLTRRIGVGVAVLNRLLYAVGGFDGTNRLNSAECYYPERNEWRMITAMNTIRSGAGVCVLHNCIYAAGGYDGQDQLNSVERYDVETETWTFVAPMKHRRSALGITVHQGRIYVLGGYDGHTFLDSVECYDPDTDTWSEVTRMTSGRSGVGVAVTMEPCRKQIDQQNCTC
inactive: [1] 0.029 | [2] 0.016 | [3] 0.014 | [4] -0.018 | [5] -0.02

GOLPH3 (UniProt Q9H4A6)
inactive: [1] -0.067 | [2] 0.018 | [3] 0.022 | [4] -0.089 | [5] 0.008

IFNGR1 (UniProt P15260)
inactive: [1] 0.094 | [2] 0.083 | [3] 0.142 | [4] -0.299 | [5] -0.479

HTT (UniProt P42858)
inactive: [1] 0.039 | [2] -0.088 | [3] 0.064 | [4] 0.066 | [5] -0.054

KHDRBS1 (UniProt Q07666)
inactive: [1] -0.04 | [2] 0.027 | [3] 0 | [4] 0.058 | [5] 0.045

IARS2 (UniProt Q9NSE4)
inactive: [1] 0.004 | [2] 0.013 | [3] -0.006 | [4] 0.028 | [5] 0.119

ILK (UniProt Q13418)
inactive: [1] -0.009 | [2] -0.019 | [3] 0.004 | [4] 0.027 | [5] -0.002

IMPDH2 (UniProt P12268)
inactive: [1] 0 | [2] -0.014 | [3] -0.007 | [4] 0.045 | [5] 0.017

HMGCL (UniProt P35914)
inactive: [1] 0.057 | [2] -0.017 | [3] 0.058 | [4] 0.046 | [5] 0.006

GLUL (UniProt P15104)
inactive: [1] -0.011 | [2] -0.063 | [3] -0.085 | [4] 0.031 | [5] 0.053

HNRNPUL2 (UniProt Q1KMD3)
inactive: [1] 0.011 | [2] 0.016 | [3] 0.015 | [4] 0.007 | [5] 0.032

HDAC3 (UniProt O15379)
inactive: [1] -0.035 | [2] 0.009 | [3] 0.006 | [4] 0.044 | [5] 0.014

HNRNPH2 (UniProt P55795)
inactive: [1] 0.036 | [2] -0.007 | [3] 0 | [4] 0.105 | [5] -0.011

KCTD20 (UniProt Q7Z5Y7)
inactive: [1] -0.031 | [2] -0.011 | [3] 0.097 | [4] -0.009 | [5] 0.078

GNL3 (UniProt Q9BVP2)
inactive: [1] 0.018 | [2] 0.087 | [3] 0.006 | [4] -0.023 | [5] 0.041

INTS5 (UniProt Q6P9B9)
inactive: [1] -0.086 | [2] -0.034 | [3] -0.019 | [4] 0.015 | [5] 0.127

HERC2 (UniProt O95714)
inactive: [1] 0.005 | [2] -0.07 | [3] -0.011 | [4] 0.018 | [5] -0.037

GSK3B isoform 2 (UniProt P49841)
inactive: [1] 0.036 | [2] -0.003 | [3] -0.042 | [4] 0.029 | [5] -0.074

GTF2I (UniProt P78347)
inactive: [1] -0.026 | [2] 0 | [3] 0.009 | [4] 0.015 | [5] 0.061

ITPR2 (UniProt Q14571)
inactive: [4] -0.171

HDAC6 (UniProt Q9UBN7)
UniProt Q9UBN7, sequence (Q9UBN7 whole entry, looked up): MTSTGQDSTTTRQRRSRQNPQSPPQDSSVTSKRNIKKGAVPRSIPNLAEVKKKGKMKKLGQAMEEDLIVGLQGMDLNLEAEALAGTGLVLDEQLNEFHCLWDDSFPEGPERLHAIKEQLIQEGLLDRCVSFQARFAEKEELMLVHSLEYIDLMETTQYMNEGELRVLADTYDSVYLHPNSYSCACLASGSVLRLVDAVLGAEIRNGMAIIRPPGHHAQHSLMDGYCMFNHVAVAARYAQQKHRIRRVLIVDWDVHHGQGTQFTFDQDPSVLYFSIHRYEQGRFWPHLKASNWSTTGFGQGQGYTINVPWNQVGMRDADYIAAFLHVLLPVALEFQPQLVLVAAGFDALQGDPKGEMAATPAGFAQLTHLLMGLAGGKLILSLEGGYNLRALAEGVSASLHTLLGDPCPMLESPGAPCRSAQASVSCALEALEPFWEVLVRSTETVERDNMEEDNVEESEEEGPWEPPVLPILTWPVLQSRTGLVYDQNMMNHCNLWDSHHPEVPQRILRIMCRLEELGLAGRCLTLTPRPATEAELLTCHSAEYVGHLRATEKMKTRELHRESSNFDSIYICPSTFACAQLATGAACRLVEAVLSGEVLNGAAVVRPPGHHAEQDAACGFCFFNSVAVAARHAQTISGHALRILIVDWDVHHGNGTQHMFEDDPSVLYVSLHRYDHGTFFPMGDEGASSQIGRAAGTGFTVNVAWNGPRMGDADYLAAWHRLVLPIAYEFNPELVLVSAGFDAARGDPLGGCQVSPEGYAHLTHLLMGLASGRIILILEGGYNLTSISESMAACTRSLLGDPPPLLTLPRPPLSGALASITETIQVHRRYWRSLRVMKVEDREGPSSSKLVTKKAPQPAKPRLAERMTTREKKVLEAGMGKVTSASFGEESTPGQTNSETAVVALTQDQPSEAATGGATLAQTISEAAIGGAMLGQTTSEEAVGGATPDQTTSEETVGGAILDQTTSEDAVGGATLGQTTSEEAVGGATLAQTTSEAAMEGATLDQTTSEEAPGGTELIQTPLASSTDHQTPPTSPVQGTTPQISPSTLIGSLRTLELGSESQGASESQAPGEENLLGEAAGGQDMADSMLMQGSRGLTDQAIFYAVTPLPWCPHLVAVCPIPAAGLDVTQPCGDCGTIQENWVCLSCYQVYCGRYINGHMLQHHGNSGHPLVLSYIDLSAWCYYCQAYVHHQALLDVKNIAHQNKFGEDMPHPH
inactive: [1] 0.029 | [2] 0.036 | [3] -0.017 | [4] -0.007 | [5] 0.042

HDLBP, A0A024R4E5
inactive: [1] -0.024 | [2] -0.013 | [3] 0.017 | [4] -0.018 | [5] 0.008

IGFBP4 (UniProt P22692)
inactive: [1] 0.135 | [2] -0.099 | [4] -0.032 | [5] -0.171

HNRNPM (UniProt M0R019)
inactive: [3] -0.116

ISL2 (UniProt Q96A47)
inactive: [1] 0.038 | [2] 0.058 | [4] -0.063 | [5] 0.207

KATNBL1 (UniProt Q9H079)
inactive: [3] -0.111 | [4] -0.012 | [5] -0.071

JAK3 (UniProt P52333)
UniProt P52333, sequence (P52333 whole entry, looked up): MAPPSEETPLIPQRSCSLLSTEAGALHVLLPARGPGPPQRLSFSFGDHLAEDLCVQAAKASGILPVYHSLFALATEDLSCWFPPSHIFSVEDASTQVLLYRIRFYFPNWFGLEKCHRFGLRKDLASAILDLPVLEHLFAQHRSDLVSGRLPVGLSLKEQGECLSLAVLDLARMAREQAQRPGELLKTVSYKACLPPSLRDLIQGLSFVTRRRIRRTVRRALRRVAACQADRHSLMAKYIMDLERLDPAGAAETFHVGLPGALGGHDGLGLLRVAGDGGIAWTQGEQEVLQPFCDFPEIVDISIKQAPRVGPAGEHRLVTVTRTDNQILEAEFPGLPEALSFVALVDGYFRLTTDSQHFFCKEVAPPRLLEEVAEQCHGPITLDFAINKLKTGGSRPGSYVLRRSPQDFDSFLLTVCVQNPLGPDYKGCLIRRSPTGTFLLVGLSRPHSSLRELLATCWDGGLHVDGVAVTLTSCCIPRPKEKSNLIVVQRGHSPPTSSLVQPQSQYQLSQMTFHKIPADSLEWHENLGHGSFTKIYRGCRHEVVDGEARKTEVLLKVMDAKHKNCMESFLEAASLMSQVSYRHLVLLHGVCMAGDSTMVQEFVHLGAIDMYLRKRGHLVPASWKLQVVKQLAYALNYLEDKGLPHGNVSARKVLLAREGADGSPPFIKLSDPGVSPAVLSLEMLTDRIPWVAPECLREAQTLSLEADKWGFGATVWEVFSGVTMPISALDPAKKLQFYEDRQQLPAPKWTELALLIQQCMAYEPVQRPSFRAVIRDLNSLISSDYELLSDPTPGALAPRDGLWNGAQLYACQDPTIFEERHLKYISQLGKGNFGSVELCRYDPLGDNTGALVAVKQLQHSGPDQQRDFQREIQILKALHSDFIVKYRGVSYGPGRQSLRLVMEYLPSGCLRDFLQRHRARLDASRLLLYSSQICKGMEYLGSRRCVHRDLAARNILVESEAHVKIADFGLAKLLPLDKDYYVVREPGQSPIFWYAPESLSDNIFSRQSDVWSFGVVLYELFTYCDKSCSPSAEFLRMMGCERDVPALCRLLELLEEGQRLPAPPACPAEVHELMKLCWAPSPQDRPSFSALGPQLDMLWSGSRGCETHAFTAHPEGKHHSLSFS
inactive: [1] 0.031 | [2] -0.051 | [3] -0.129 | [5] 0.254

HS1BP3 (UniProt Q53T59)
inactive: [1] 0.018 | [2] -0.03 | [3] -0.073 | [4] 0.004 | [5] -0.053

HSPA8 (UniProt E9PN89)
inactive: [1] 0.003 | [2] 0.044 | [4] -0.219 | [5] -0.393

ISY1 isoform 1 (UniProt Q9ULR0)
inactive: [1] 0.016 | [2] 0 | [3] 0.001 | [4] -0.12 | [5] -0.004

INPPL1 (UniProt O15357)
inactive: [1] 0.014 | [2] 0.029 | [3] -0.021 | [4] 0.012 | [5] 0.021

HYDIN (UniProt Q4G0P3)
inactive: [3] -0.069 | [4] -0.078

GNB4 (UniProt Q9HAV0)
inactive: [1] 0.162 | [2] -0.074 | [4] 0.031 | [5] -0.05

HOMER3 (UniProt Q9NSC5)
inactive: [1] 0.072 | [2] -0.276 | [5] 0

GORASP1 (UniProt Q9BQQ3)
UniProt Q9BQQ3, sequence (Q9BQQ3 whole entry, looked up): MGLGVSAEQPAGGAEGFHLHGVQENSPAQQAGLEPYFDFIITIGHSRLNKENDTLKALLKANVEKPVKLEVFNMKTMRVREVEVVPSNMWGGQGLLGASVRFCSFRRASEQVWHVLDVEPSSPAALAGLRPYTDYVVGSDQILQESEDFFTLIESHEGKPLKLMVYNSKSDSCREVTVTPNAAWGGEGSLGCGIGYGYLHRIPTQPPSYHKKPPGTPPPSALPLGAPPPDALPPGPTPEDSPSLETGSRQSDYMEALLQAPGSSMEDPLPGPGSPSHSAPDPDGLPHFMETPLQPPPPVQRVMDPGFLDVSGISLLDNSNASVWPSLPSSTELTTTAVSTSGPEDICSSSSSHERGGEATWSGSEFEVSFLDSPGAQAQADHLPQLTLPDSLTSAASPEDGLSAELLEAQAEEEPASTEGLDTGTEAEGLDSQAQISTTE
inactive: [3] -0.049 | [4] -0.031 | [5] 0.042

HECW2 (UniProt Q9P2P5)
inactive: [3] -0.048 | [4] -0.093

GYPA, A0A2R8Y7F9
inactive: [1] -0.088 | [2] -0.151 | [5] -0.163

INTS10 (UniProt Q9NVR2)
inactive: [1] -0.015 | [2] -0.057 | [3] 0.023 | [4] -0.077 | [5] -0.003

HNRNPUL1 (UniProt M0R247)
inactive: [1] 0.059 | [2] -0.014 | [5] -0.044

ITPRIP (UniProt Q8IWB1)
inactive: [4] 0.054

GPN2 (UniProt Q9H9Y4)
inactive: [3] 0.07 | [4] 0.057 | [5] -0.034

ITGB1BP2 (UniProt Q9UKP3)
inactive: [3] 0.116 | [4] 0.083 | [5] -0.029

IRS2 (UniProt Q9Y4H2)
inactive: [1] -0.091 | [2] 0.246 | [4] -0.129 | [5] -0.354

HSPBAP1 (UniProt Q96EW2)
UniProt Q96EW2, sequence (Q96EW2 whole entry, looked up): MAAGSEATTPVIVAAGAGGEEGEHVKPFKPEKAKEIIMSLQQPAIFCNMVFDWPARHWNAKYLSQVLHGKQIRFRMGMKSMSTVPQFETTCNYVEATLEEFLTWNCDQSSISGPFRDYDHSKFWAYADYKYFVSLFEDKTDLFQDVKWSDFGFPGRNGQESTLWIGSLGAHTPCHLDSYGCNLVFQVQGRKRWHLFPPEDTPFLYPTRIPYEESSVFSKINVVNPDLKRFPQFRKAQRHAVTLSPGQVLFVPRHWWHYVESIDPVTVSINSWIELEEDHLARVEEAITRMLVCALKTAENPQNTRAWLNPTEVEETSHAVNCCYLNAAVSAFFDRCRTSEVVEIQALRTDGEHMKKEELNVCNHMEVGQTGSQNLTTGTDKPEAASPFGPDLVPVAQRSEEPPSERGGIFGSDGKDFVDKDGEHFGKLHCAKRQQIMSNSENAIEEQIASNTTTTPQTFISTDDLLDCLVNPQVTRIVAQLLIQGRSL
inactive: [1] 0.069 | [2] -0.022 | [4] 0.065 | [5] 0.006

IPP (UniProt Q9Y573)
UniProt Q9Y573, sequence (Q9Y573 whole entry, looked up): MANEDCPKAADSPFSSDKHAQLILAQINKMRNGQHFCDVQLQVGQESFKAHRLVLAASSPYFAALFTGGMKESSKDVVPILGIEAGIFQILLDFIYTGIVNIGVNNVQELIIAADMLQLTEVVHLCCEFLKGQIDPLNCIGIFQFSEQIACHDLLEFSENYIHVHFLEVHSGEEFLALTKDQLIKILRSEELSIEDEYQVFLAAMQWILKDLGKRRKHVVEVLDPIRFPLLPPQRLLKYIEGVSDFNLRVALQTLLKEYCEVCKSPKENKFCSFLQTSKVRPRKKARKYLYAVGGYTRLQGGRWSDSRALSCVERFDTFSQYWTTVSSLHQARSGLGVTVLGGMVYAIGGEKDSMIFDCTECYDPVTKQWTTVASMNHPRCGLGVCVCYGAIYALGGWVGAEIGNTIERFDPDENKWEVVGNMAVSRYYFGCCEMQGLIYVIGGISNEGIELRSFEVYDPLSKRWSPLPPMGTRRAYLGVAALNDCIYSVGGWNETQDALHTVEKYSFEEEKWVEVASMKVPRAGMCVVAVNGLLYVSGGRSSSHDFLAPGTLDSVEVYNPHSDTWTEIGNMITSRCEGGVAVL
inactive: [3] -0.009 | [4] -0.099 | [5] 0.02

GTPBP6 (UniProt O43824)
UniProt O43824, sequence (O43824 whole entry, looked up): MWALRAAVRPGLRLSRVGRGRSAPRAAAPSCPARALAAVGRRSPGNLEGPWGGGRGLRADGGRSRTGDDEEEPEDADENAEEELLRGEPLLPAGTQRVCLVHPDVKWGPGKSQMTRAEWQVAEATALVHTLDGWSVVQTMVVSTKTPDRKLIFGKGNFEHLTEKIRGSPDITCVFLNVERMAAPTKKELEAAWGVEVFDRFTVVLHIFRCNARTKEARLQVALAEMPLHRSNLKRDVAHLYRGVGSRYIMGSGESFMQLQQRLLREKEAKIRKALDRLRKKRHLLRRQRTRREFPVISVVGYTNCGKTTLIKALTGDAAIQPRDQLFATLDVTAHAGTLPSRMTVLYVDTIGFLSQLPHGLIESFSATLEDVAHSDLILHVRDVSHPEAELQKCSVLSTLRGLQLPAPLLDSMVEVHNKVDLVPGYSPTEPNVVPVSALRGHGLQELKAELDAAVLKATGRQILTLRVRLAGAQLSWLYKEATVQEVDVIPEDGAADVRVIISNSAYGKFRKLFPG
inactive: [3] 0.385 | [4] -0.439 | [5] 0.118

GIPC3 (UniProt Q8TF64)
inactive: [1] -0.002 | [2] 0.042 | [4] 0.013 | [5] -0.075

HSD17B10 (UniProt Q99714)
inactive: [1] -0.006 | [2] 0.062 | [3] 0.03 | [4] 0.022 | [5] 0.003

HMGA1 isoform 2 (UniProt P17096)
inactive: [4] 0.055 | [5] 0.419

GMPS (UniProt P49915)
inactive: [1] -0.014 | [2] -0.001 | [3] 0.02 | [4] 0.019 | [5] 0.088

GPLD1 (UniProt P80108)
inactive: [4] 0.209

INTS1 (UniProt Q8N201)
inactive: [1] -0.017 | [2] 0.065 | [3] -0.045 | [4] 0.019 | [5] 0.004

H3-3A (UniProt P84243)
inactive: [1] 0.059 | [2] 0.016 | [3] 0.024 | [5] -0.004
